From PubChem BioAssay (NCATS)
Results filed as inconclusive are left out. A call without a number means that no potency is given here. Active and inactive are the calls of the source. Calls come from the whole dose curve.

Assay: Primary qHTS for Huh7 cytotoxicity: counterscreen for inhibitors of MERS-S pseudotyped particle cell entry (AID 1479147)
Settings: cell viability read-out; series mostly up to 57.1 µM; activity change, negative = cytotoxicity: at the top concentration

| Compound | outcome | activity change, negative = cytotoxicity |
| --- | --- | --- |
| CC[C@H](C)C(=O)O[C@H]1C[C@H](O)C=C2C=C[C@H](C)[C@H](CC[C@@H](O)C[C@@H](O)CC(=O)O)[C@H]21 | inactive | – |
| O=C(NCCO[N+](=O)[O-])c1cccnc1 | inactive | – |
| O=C(NC(Cc1cc(=O)[nH]c2ccccc12)C(=O)O)c1ccc(Cl)cc1 (stereo not given) | inactive | – |
| COc1cc(C)nc(-n2nc(C)cc2OC)n1 | – | -5.42% (inactive) |
| Cc1nc2ccc(CN(C)c3ccc(C(=O)N[C@@H](CCC(=O)O)C(=O)O)s3)cc2c(=O)[nH]1 | inactive | – |
| CCS(=O)(=O)CCn1c([N+](=O)[O-])cnc1C | inactive | – |
| CC(C)Cc1ccc(CC(=O)O)cc1 | inactive | – |
| O=C(O[C@H]1CN2CCC1CC2)N1CCc2ccccc2[C@@H]1c1ccccc1 | inactive | – |
| C[N+](C)(C)CCCCCC[N+](C)(C)C | inactive | – |
| CC(C)NC(C)C | inactive | – |
| CC(=O)OCC(=O)[C@H]1CC[C@H]2[C@@H]3CCC4=CC(=O)CC[C@]4(C)[C@H]3CC[C@]12C | inactive | – |
| CN1C(C(=O)Nc2ccccn2)=C(O)c2sccc2S1(=O)=O | inactive | – |
| C/C=C1\[C@H]2C=C(C)C[C@]1(N)c1ccc(=O)[nH]c1C2 | inactive | – |
| N#CSCC(=O)O | – | -14.9% (inactive) |
| CN(C)CCOc1ccc(/C(=C(/CCCl)c2ccccc2)c2ccccc2)cc1 | – | -14.8% (inactive) |
| Cc1c(C)c2c(c(C)c1O)CCC(C)(COc1ccc(CC3SC(=O)NC3=O)cc1)O2 (stereo not given) | – | -4.42% (inactive) |
| CCCCC(CC)CN1CN(CC(CC)CCCC)CC(C)(N)C1 (stereo not given) | – | -7.12% (inactive) |
| NC(N)=NS(=O)(=O)c1ccc(N)cc1 | inactive | – |
| C=C1[C@H](CO)[C@@H](O)C[C@@H]1n1cnc2c(=O)[nH]c(N)nc21 | inactive | – |

| Compound | outcome | activity change, negative = cytotoxicity |
| --- | --- | --- |
| NC(CO)(CO)CO | inactive | – |
| c1ccc2c(c1)CCCC2C1=NCCN1 (stereo not given) | inactive | – |
| O=C(/C=C/c1ccccc1)OCc1ccccc1 | inactive | – |
| CN1[C@@H]2CC[C@H]1CC(OC(c1ccccc1)c1ccccc1)C2 (stereo not given in full) | inactive | – |
| C[C@H]1O[C@@H](n2cc(F)c(=O)[nH]c2=O)[C@H](O)[C@@H]1O | – | -8.63% (inactive) |
| c1ccc2c(c1)sc1ccccc12 | – | 0.719% (inactive) |
| CCC(CC)(CNC(=O)CCCO)c1cccc(OC)c1 | inactive | – |
| O=C1[O][Bi][O]c2ccccc21 | inactive [at 0.573 µM] | – |
| COc1ccc(C(=O)c2ccccc2O)c(O)c1 | – | -1.45% (inactive) |
| COC(=O)C1=C(C)NC(C)=C(C(=O)OCC(C)=O)C1c1ccccc1[N+](=O)[O-] (stereo not given) | – | -20.8% (inactive) |
| CCN(CC)CC#CCOC(=O)C(O)(c1ccccc1)C1CCCCC1 (stereo not given) | inactive | – |
| NCCCNCCSP(=O)(O)O | inactive [at 11.4 µM] | – |
| CCCCCCCCCCOc1cc2c(=O)c(C(=O)OCC)c[nH]c2cc1OCC | inactive [at 5.34 µM] | – |
| CC(C)(C)NCC(O)c1cc(O)cc(O)c1 (stereo not given) | inactive | – |
| CCCCCCCCCCCC(=O)[O][Sn]([CH2]CCC)([CH2]CCC)[O]C(=O)CCCCCCCCCCC | inactive | – |
| C[C@@H]1CN(c2c(F)c(F)c3c(=O)c(C(=O)O)cn(C4CC4)c3c2F)C[C@H](C)N1 | inactive [at 26.4 µM] | – |
| CCc1oc2ccccc2c1C(=O)c1cc(I)c(O)c(I)c1 | – | -13.5% (inactive) |
| CCOC(=O)C1=C(COCCN)NC(C)=C(C(=O)OC)C1c1ccccc1Cl (stereo not given) | inactive | – |
| CO/N=C(/C(=O)N[C@@H]1C(=O)N2C(C(=O)OCOC(=O)C(C)(C)C)=C(C)CS[C@H]12)c1csc(N)n1 | inactive | – |

Assay: Primary qHTS for inhibitors of MERS-S pseudo-typed particle cell entry (AID 1479149); note: nearly all actives have a fitted effect of over 60% in size; note: potency is the fitted concentration of half-maximal effect
Settings: MERS-S pseudotyped particle entry, luciferase; series mostly up to 57.1 µM; activity change, negative = inhibition: at the top concentration

| Compound | outcome | activity change, negative = inhibition | Potency |
| --- | --- | --- | --- |
| CC[C@H](C)C(=O)O[C@H]1C[C@H](O)C=C2C=C[C@H](C)[C@H](CC[C@@H](O)C[C@@H](O)CC(=O)O)[C@H]21 | inactive | – | – |
| O=C(NCCO[N+](=O)[O-])c1cccnc1 | inactive | – | – |
| O=C(NC(Cc1cc(=O)[nH]c2ccccc12)C(=O)O)c1ccc(Cl)cc1 (stereo not given) | inactive | – | – |
| Cc1nc2ccc(CN(C)c3ccc(C(=O)N[C@@H](CCC(=O)O)C(=O)O)s3)cc2c(=O)[nH]1 | – | -23.1% (inactive) | – |
| CCS(=O)(=O)CCn1c([N+](=O)[O-])cnc1C | inactive | – | – |
| CC(C)Cc1ccc(CC(=O)O)cc1 | inactive | – | – |
| C[N+](C)(C)CCCCCC[N+](C)(C)C | inactive | – | – |
| CC(C)NC(C)C | inactive | – | – |
| CN1C(C(=O)Nc2ccccn2)=C(O)c2sccc2S1(=O)=O | inactive | – | – |
| C/C=C1\[C@H]2C=C(C)C[C@]1(N)c1ccc(=O)[nH]c1C2 | inactive | – | – |
| N#CSCC(=O)O | inactive | – | – |
| Cc1c(C)c2c(c(C)c1O)CCC(C)(COc1ccc(CC3SC(=O)NC3=O)cc1)O2 (stereo not given) | – | – | 25.1 µM (active) |
| CCCCC(CC)CN1CN(CC(CC)CCCC)CC(C)(N)C1 (stereo not given) | inactive | – | – |
| C=C1[C@H](CO)[C@@H](O)C[C@@H]1n1cnc2c(=O)[nH]c(N)nc21 | – | 0.211% (inactive) | – |
| NC(CO)(CO)CO | inactive | – | – |
| c1ccc2c(c1)CCCC2C1=NCCN1 (stereo not given) | inactive | – | – |

| Compound | outcome | activity change, negative = inhibition | Potency |
| --- | --- | --- | --- |
| O=C(/C=C/c1ccccc1)OCc1ccccc1 | inactive | – | – |
| CN1[C@@H]2CC[C@H]1CC(OC(c1ccccc1)c1ccccc1)C2 (stereo not given in full) | – | – | 14.1 µM (active) |
| C[C@H]1O[C@@H](n2cc(F)c(=O)[nH]c2=O)[C@H](O)[C@@H]1O | – | -20.1% (inactive) | – |
| c1ccc2c(c1)sc1ccccc12 | inactive | – | – |
| CCC(CC)(CNC(=O)CCCO)c1cccc(OC)c1 | inactive | – | – |
| O=C1[O][Bi][O]c2ccccc21 | inactive [at 0.573 µM] | – | – |
| COc1ccc(C(=O)c2ccccc2O)c(O)c1 | – | 0.163% (inactive) | – |
| COC(=O)C1=C(C)NC(C)=C(C(=O)OCC(C)=O)C1c1ccccc1[N+](=O)[O-] (stereo not given) | – | -2.83% (inactive) | – |
| NCCCNCCSP(=O)(O)O | inactive [at 11.4 µM] | – | – |
| CCCCCCCCCCOc1cc2c(=O)c(C(=O)OCC)c[nH]c2cc1OCC | inactive [at 5.34 µM] | – | – |
| CC(C)(C)NCC(O)c1cc(O)cc(O)c1 (stereo not given) | inactive | – | – |
| CCCCCCCCCCCC(=O)[O][Sn]([CH2]CCC)([CH2]CCC)[O]C(=O)CCCCCCCCCCC | inactive | – | – |
| C[C@@H]1CN(c2c(F)c(F)c3c(=O)c(C(=O)O)cn(C4CC4)c3c2F)C[C@H](C)N1 | inactive [at 26.4 µM] | – | – |
| CCc1oc2ccccc2c1C(=O)c1cc(I)c(O)c(I)c1 | inactive | – | – |
| CCOC(=O)C1=C(COCCN)NC(C)=C(C(=O)OC)C1c1ccccc1Cl (stereo not given) | – | -2.56% (inactive) | – |
| CO/N=C(/C(=O)N[C@@H]1C(=O)N2C(C(=O)OCOC(=O)C(C)(C)C)=C(C)CS[C@H]12)c1csc(N)n1 | inactive | – | – |
